From PubChem
JMJD2A Tudor inh: qHTS Assay for Inhibitors of JMJD2A-Tudor Domain | Potency, µM (top dose mostly 114 µM), inactives show top-dose activity change, negative = inhibition, most hits filed as inhibitors | AlphaScreen JMJD2A-Tudor / H3K4me3 peptide binding | hit rate 4.4% among 390,000; further: potency means the concentration at half of the fitted maximal effect; on the % scale 0 is the no-effect control and ±100 the full control effect; nearly all actives have a fitted effect of over 50% in size
Target sequence (O75164 whole entry, looked up, the tested form may be a part): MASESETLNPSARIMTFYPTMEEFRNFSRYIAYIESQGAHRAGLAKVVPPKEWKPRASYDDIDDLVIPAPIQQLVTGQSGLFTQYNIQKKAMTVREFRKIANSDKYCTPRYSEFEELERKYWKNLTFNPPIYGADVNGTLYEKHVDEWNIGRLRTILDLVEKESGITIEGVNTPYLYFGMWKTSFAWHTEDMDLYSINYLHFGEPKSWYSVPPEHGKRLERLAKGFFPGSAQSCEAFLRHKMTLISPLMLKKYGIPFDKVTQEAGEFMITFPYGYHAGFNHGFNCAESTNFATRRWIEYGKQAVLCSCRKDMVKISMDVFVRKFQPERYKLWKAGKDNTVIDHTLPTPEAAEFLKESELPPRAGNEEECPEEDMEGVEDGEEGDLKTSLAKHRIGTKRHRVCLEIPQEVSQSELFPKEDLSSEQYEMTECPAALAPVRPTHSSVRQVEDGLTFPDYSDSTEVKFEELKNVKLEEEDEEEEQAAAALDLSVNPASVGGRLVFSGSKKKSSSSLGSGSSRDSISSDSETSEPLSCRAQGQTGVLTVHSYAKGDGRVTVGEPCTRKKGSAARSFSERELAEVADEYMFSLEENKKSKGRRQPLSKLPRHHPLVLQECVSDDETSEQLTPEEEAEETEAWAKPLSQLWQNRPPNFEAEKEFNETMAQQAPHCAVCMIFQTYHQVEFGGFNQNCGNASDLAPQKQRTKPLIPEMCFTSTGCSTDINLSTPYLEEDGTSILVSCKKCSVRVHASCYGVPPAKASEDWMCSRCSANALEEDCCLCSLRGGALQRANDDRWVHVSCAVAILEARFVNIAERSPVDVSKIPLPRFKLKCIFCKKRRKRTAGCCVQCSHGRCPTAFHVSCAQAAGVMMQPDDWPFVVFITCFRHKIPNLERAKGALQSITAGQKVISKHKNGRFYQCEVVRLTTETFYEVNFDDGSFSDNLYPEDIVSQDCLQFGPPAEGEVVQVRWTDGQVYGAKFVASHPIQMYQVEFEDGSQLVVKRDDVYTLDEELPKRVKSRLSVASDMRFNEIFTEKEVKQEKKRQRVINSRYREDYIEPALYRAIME
BAZ2B inh: qHTS Assay for Inhibitors of BAZ2B. Bromodomain adjacent to zinc finger domain protein 2B (Homo sapiens), Q9UIF8. AlphaScreen BAZ2B-H3K14Ac peptide displacement. Potency, µM (titrated, usually from 114 µM), for the others: top-dose activity change, negative = inhibition, hits mostly inhibitors. hit rate 4.4% among 360,000. AID 504333, 2011; further: potency means the concentration at half of the fitted maximal effect; on the % scale 0 is the no-effect control and ±100 the full control effect; nearly all actives have a fitted effect of over 60% in size
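Compounds, titrated to a top concentration of 110 uM, were incubated 30 min at room temperature with preformed BAZ2B/acetyl-K14 H3 peptide complex (50 nM each). Proximity signal was measured by AlphaScreen after 20 min with beads.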
KDM4E inh: qHTS Assay for Inhibitors of Human Jumonji Domain Containing 2E (JMJD2E) | Potency, µM (doses to about 57.1 µM), for inactives: at the top dose activity change, negative = inhibition, usual class: inhibitors | JMJD2E catalytic domain, FDH-coupled NADH fluorescence (FDH is formaldehyde dehydrogenase) | hit rate 1.6% among 230,000; active means well fitted inhibition curve with a large enough effect, not every such curve was filed as active; inconclusive means small, poorly fitted or top-dose-only effect, or another doubt; inactive means no such curve, though single readings can be large or run the other way;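 further: potency means the concentration at half of the fitted maximal effect; 0% = wells with enzyme and -100% = buffer wells without enzyme; nearly all actives have a fitted effect of over 50% in size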
L3MBTL1 inh: qHTS Assay for the Inhibitors of L3MBTL1. Lethal(3)malignant brain tumor-like protein 1 (Homo sapiens), Q9Y468. AlphaScreen L3MBTL1–H3K9me1 peptide binding. Potency, µM (top dose mostly 57.1 µM), for inactives: at the top dose activity, negative = inhibition, hits mostly inhibitors. hit rate 0.66% among 230,000. AID 485360, 2010; further: potency means the concentration at half of the fitted maximal effect; on the % scale 0 is the no-effect control and ±100 the full control effect; nearly all actives have a fitted effect of over 60% in size
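First, the protein-peptide complex forms for 30 min at room temperature (L3MBTL1 50 nM, biotinylated H3K9me1 peptide 75 nM). Next, compounds are pin-transferred and incubated 30 min. Finally, AlphaScreen beads are added and read after 30 min.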
HP1b binding inh: HTS for Inhibitors of HP1-beta Chromodomain Interactions with Methylated Histone Tails; AlphaScreen HP1-beta / biotin-H3K9me3 peptide binding; Potency, µM (titrated, usually from 114 µM), inactives show top-dose activity change, negative = inhibition, actives largely listed as inhibitors; hit rate 0.56% among 390,000; AID 540317, 2011; further: potency means the concentration at half of the fitted maximal effect; nearly all actives have a fitted effect of over 70% in size
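Compound inhibition of the preformed complex between 50 nM HP1-beta and 50 nM biotinylated H3K9me3 peptide was read by AlphaScreen. Buffer was PBS pH 7.4 with 0.01% Tween-20. Incubations ran 30 min at room temperature, with 10 ug/mL donor/acceptor beads.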
PI5P4Ka inh: qHTS for Inhibitors of phosphatidylinositol 5-phosphate 4-kinase (PI5P4K); Phosphatidylinositol 5-phosphate 4-kinase type-2 alpha (Homo sapiens), P48426; PI5P4Kalpha enzyme, ADP-Glo luminescence, 60 min; stronger effect = lower value; max response, %; hit rate 1.2% among 330,000; AID 652105, 2013; active means max response of -50% or lower; inconclusive means between -30% and -50%; inactive means -30% or higher; further: value at the top dose of about 77 µM; on the % scale 0 is the no-effect control and ±100 the full control effect
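Human PI5P4Kalpha with substrate in 0.038 M HEPES pH 7.4, 0.28 mM EGTA, 0.1% CHAPS, 5% DMSO; reaction started with 5 microM ATP (final), 60 min at room temperature. ADP formed read by ADP-Glo luminescence.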
* hit, by the source's call. Most compounds without a hit are left out; they make up all but 5.7% or so of the library. Unless noted, the call rests on the fitted dose curve; in most records, active means well fitted inhibition curve with a large enough effect; inconclusive means small, poorly fitted or top-dose-only effect; inactive means no such curve, though single readings can be large or run the other way.

Results for COc1ccc(-c2ccccc2)cc1NCc1ccc(OC)c(OC)c1 ?
JMJD2A Tudor inh: 39.8µM*; BAZ2B inh: 39.8µM*; KDM4E inh: inconclusive; L3MBTL1 inh: inconclusive; HP1b binding inh: inconclusive; PI5P4Ka inh: -2.6

What do the screens show for `O=C(O)CCCn1c(=S)[nH]c2c(sc3ccc([N+](=O)[O-])cc32)c1=O`?
JMJD2A Tudor inh: 17.8µM*; BAZ2B inh: inconclusive; KDM4E inh: -10.7%; L3MBTL1 inh: -1.4%; HP1b binding inh: 32.2%; PI5P4Ka inh: -9.5

How did Cc1cc(C)n(CCCNCC(O)c2ccccc2)n1 (configuration not stated) do in these assays?
JMJD2A Tudor inh: 79.4µM*; BAZ2B inh: inconclusive; KDM4E inh: -2.9%; L3MBTL1 inh: 4.0%; HP1b binding inh: inconclusive; PI5P4Ka inh: 0.4

What do the screens show for `COc1ccc(/C=C/C(=O)NC(=S)Nc2cc([N+](=O)[O-])ccc2O)cc1OC`?
JMJD2A Tudor inh: 89.1µM*; BAZ2B inh: inconclusive; KDM4E inh: -10.6%; L3MBTL1 inh: -19.4%; HP1b binding inh: inconclusive; PI5P4Ka inh: -24.9

What do the screens show for `O=S(=O)(c1cccc2nsnc12)N1CCN(c2ccccc2F)CC1`?
JMJD2A Tudor inh: 50.1µM*; BAZ2B inh: inconclusive; KDM4E inh: 10.2%; L3MBTL1 inh: -14.3%; HP1b binding inh: inconclusive; PI5P4Ka inh: -17.4

Results for O=C(N/N=C/c1cc([N+](=O)[O-])ccc1O)c1cccc(NC(=O)c2cccc(Cl)c2)c1 ?
JMJD2A Tudor inh: -12.7%; BAZ2B inh: -31.5%; HP1b binding inh: -13.0%; PI5P4Ka inh: -19.5

How did CCOc1ccc(CC(=O)Nc2ccc3nc(N4CCCCC4)cc(C)c3c2)cc1OCC do in these assays?
JMJD2A Tudor inh: -22.0%; BAZ2B inh: -10.0%; HP1b binding inh: 22.0%

How did COc1ccc(-c2[nH]nc3c2C(c2ccsc2)C(C#N)=C(N)O3)cc1 (configuration not stated) do in these assays?
JMJD2A Tudor inh: -23.7%; BAZ2B inh: -32.7%; KDM4E inh: 8.1%; L3MBTL1 inh: -4.4%; HP1b binding inh: 3.0%

What do the screens show for `Oc1c(Br)cc(Br)cc1C=Nc1ccc2[nH]ncc2c1`?
JMJD2A Tudor inh: -18.6%; BAZ2B inh: -22.0%; KDM4E inh: 231.9%; HP1b binding inh: 33.7%; PI5P4Ka inh: -51.3*

Results for COc1ccc(C(=O)/C=C/c2cc(C(=O)O)cc3c2OCOC3)c(O)c1 ?
JMJD2A Tudor inh: -17.1%; BAZ2B inh: inconclusive; KDM4E inh: -10.8%; HP1b binding inh: 8.5%; PI5P4Ka inh: -29.1

Results for COc1ccc(-c2sc(Nc3ccc(F)c(F)c3F)nc2CCC(=O)NN)cc1 ?
JMJD2A Tudor inh: 56.2µM*; BAZ2B inh: -34.7%; HP1b binding inh: -23.1%; PI5P4Ka inh: 13.6

Results for COc1ccc(C(=O)CN2C(=O)N(c3ccc(C(C)=O)cc3)S(=O)(=O)c3ccccc32)cc1 ?
JMJD2A Tudor inh: -17.3%; BAZ2B inh: -16.4%; HP1b binding inh: 0.6%

What do the screens show for `Cc1cccc(Nc2nc(N)nc(CN3CCN(Cc4ccc5c(c4)OCO5)CC3)n2)c1`?
JMJD2A Tudor inh: 50.1µM*; BAZ2B inh: inconclusive; KDM4E inh: -1.6%; L3MBTL1 inh: -11.7%; HP1b binding inh: -7.3%

What do the screens show for `CCOC(=O)C1=C(O)/C(=C\c2ccc(CNC(=O)C(=O)Nc3ccccc3)o2)N=C1C`?
JMJD2A Tudor inh: inconclusive; BAZ2B inh: 56.2µM*; KDM4E inh: -5.6%; HP1b binding inh: 0.8%; PI5P4Ka inh: -64.7*

Results for O=C(/C=C/c1ccc(F)cc1)NC(=S)NNC(=O)c1cnccn1 ?
JMJD2A Tudor inh: 7.94µM*; BAZ2B inh: 2.82µM*; KDM4E inh: inconclusive; HP1b binding inh: 2.2%; PI5P4Ka inh: 0.1

What do the screens show for `CCOc1ccc(C(=O)n2cnnc2N)cc1`?
JMJD2A Tudor inh: -16.4%; BAZ2B inh: -0.9%; KDM4E inh: 2.6%; HP1b binding inh: 18.5%; PI5P4Ka inh: -4.5

Results for COc1ccc(CN2C(=O)c3cccnc3C2=O)cc1S(=O)(=O)NCc1ccc(C)o1 ?
JMJD2A Tudor inh: 7.8%; BAZ2B inh: inconclusive; HP1b binding inh: 29.5%; PI5P4Ka inh: -6.2

Results for CC(=O)C1=C(O)C(=O)OC1c1ccc(Cl)cc1 (configuration not stated) ?
JMJD2A Tudor inh: 14.1µM*; BAZ2B inh: -11.8%; KDM4E inh: -3.2%; HP1b binding inh: 13.5%; PI5P4Ka inh: -16.0

How did Cc1ccc(-c2nc3ccccc3[nH]2)cc1NC(=O)c1ccc2c(c1)OCO2 do in these assays?
JMJD2A Tudor inh: -17.0%; BAZ2B inh: -12.6%; KDM4E inh: -6.3%; L3MBTL1 inh: 1.4%; HP1b binding inh: 2.1%

How did Cc1ccc2c(CC(=O)N(Cc3cccc(Cl)c3)C3CCS(=O)(=O)C3)coc2c1 (configuration not stated) do in these assays?
JMJD2A Tudor inh: -11.5%; BAZ2B inh: -21.8%; HP1b binding inh: 19.7%

What do the screens show for `COc1ccc(S(=O)(=O)N2CCCCCC2)cc1`?
JMJD2A Tudor inh: -14.4%; BAZ2B inh: -2.8%; KDM4E inh: 4.4%; HP1b binding inh: 16.1%; PI5P4Ka inh: 0.5

Results for Cc1ccc2c(=O)n3c(nc2c1)C(Cc1ccccc1)NC(=O)c1ccc(Cl)cc1-3 (configuration not stated) ?
BAZ2B inh: -6.4%; L3MBTL1 inh: -6.1%

How did Cc1cccc(N=C2NC(=O)/C(=C/c3cccn3C)S2)c1 do in these assays?
JMJD2A Tudor inh: inconclusive; BAZ2B inh: 39.8µM*; KDM4E inh: 1.6%; L3MBTL1 inh: -24.3%; HP1b binding inh: 1.8%; PI5P4Ka inh: -4.0

Results for CC1=NN(C(N)=S)C(=O)C1N=Nc1ccc(Cl)cc1Cl (configuration not stated) ?
JMJD2A Tudor inh: 50.1µM*; BAZ2B inh: inconclusive; L3MBTL1 inh: 23.8%; HP1b binding inh: -22.1%; PI5P4Ka inh: -4.8

How did CCOC(=O)c1csc(NC(=O)CSc2nnnn2-c2ccc(OC)cc2)n1 do in these assays?
JMJD2A Tudor inh: -2.3%; BAZ2B inh: 0.4%; KDM4E inh: -3.1%; L3MBTL1 inh: 3.0%; HP1b binding inh: 37.3%

Results for O=C(NCc1ccccc1F)Nc1nnc([C@H]2C[C@H](O)[C@@H](CO)O2)s1 ?
PI5P4Ka inh: -6.0

Results for CC(C1CCCC(=O)C1)[N+](=O)[O-] (configuration not stated) ?
KDM4E inh: 9.9%
